Results on three molecules are retold here after PubChem BioAssay.

The source made the active and inactive calls.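 Rule for the calls: active = normalized viability below 100% at a tested concentration; inactive = the rest.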

One assay in a line: drug combination growth inhibition, ovarian cancer – cell-based, oncology-focused library, rucaparib conditional, profiling panel (AID 1508598). To be noted: patient-derived ovarian cancer cells, CellTiter-Glo viability, 144 h; at 0.00122 µM; OCI-C5x cells; with rucaparib 10 µM; active compounds read low; 100% = cells with rucaparib alone. Background: In ATP-based viability assays light output follows the ATP content of the culture.
One may read the viability as a per cent measure of how many cells are alive, often set against a control. As for `CC(C)[C@@]12O[C@@H]1[C@@H]1O[C@]13[C@]1(O[C@@H]1C[C@@H]1C4=C(CC[C@@]13C)C(=O)OC4)[C@@H]2O`, the viability is 19.5% (active).

For `C/C(=C\c1csc(C)n1)[C@H]1C[C@@H]2O[C@]2(C)CCC[C@H](C)[C@H](O)[C@@H](C)C(=O)C(C)(C)[C@H](O)CC(=O)O1`, the viability was 36.1% (active).

As for `C/C(=C\c1csc(C)n1)[C@H]1C[C@@H]2O[C@@H]2CCC[C@H](C)[C@H](O)[C@@H](C)C(=O)C(C)(C)[C@H](O)CC(=O)O1`, the viability is 41.4% (active).

Still in this assay, the particulars now being: patient-derived ovarian cancer cells, CellTiter-Glo viability, 144 h; at 0.00122 µM; OCI-C5x cells; without rucaparib; active compounds read low.
For the molecule `CC(C)[C@@]12O[C@@H]1[C@@H]1O[C@]13[C@]1(O[C@@H]1C[C@@H]1C4=C(CC[C@@]13C)C(=O)OC4)[C@@H]2O`, the viability was 15.4% (active).

With `C/C(=C\c1csc(C)n1)[C@H]1C[C@@H]2O[C@]2(C)CCC[C@H](C)[C@H](O)[C@@H](C)C(=O)C(C)(C)[C@H](O)CC(=O)O1`, the viability was 27.1% (active).

For `C/C(=C\c1csc(C)n1)[C@H]1C[C@@H]2O[C@@H]2CCC[C@H](C)[C@H](O)[C@@H](C)C(=O)C(C)(C)[C@H](O)CC(=O)O1`, the viability was 28.8% (active).

The assay is the same for the next values; noted with them: patient-derived ovarian cancer cells, CellTiter-Glo viability, 144 h; at 0.00122 µM; OCI-P5x cells; with rucaparib 20 µM; active compounds read low; 100% = cells with rucaparib alone.
In the case of `CC(C)[C@@]12O[C@@H]1[C@@H]1O[C@]13[C@]1(O[C@@H]1C[C@@H]1C4=C(CC[C@@]13C)C(=O)OC4)[C@@H]2O`, the viability was 12.6% (active).

As for `C/C(=C\c1csc(C)n1)[C@H]1C[C@@H]2O[C@]2(C)CCC[C@H](C)[C@H](O)[C@@H](C)C(=O)C(C)(C)[C@H](O)CC(=O)O1`, the viability was 48.9% (active).

In the case of `C/C(=C\c1csc(C)n1)[C@H]1C[C@@H]2O[C@@H]2CCC[C@H](C)[C@H](O)[C@@H](C)C(=O)C(C)(C)[C@H](O)CC(=O)O1`, the viability was 57.4% (active).

The same assay, now with this note: patient-derived ovarian cancer cells, CellTiter-Glo viability, 144 h; at 0.00122 µM; OCI-P5x cells; without rucaparib; active compounds read low.
With `CC(C)[C@@]12O[C@@H]1[C@@H]1O[C@]13[C@]1(O[C@@H]1C[C@@H]1C4=C(CC[C@@]13C)C(=O)OC4)[C@@H]2O`, the viability is 7.08% (active).

As for `C/C(=C\c1csc(C)n1)[C@H]1C[C@@H]2O[C@]2(C)CCC[C@H](C)[C@H](O)[C@@H](C)C(=O)C(C)(C)[C@H](O)CC(=O)O1`, the viability is 17.2% (active).

Consider `C/C(=C\c1csc(C)n1)[C@H]1C[C@@H]2O[C@@H]2CCC[C@H](C)[C@H](O)[C@@H](C)C(=O)C(C)(C)[C@H](O)CC(=O)O1`, for which the viability is 15.9% (active).

Staying with this assay, now noted: patient-derived ovarian cancer cells, CellTiter-Glo viability, 144 h; at 0.00488 µM; OCI-C5x cells; with rucaparib 10 µM; active compounds read low; 100% = cells with rucaparib alone.
On to `CC(C)[C@@]12O[C@@H]1[C@@H]1O[C@]13[C@]1(O[C@@H]1C[C@@H]1C4=C(CC[C@@]13C)C(=O)OC4)[C@@H]2O`, for which the viability is 8% (active).

As to `C/C(=C\c1csc(C)n1)[C@H]1C[C@@H]2O[C@]2(C)CCC[C@H](C)[C@H](O)[C@@H](C)C(=O)C(C)(C)[C@H](O)CC(=O)O1`, the viability was 39.5% (active).

For the molecule `C/C(=C\c1csc(C)n1)[C@H]1C[C@@H]2O[C@@H]2CCC[C@H](C)[C@H](O)[C@@H](C)C(=O)C(C)(C)[C@H](O)CC(=O)O1`, the viability was 27.2% (active).

The same assay, now with this note: patient-derived ovarian cancer cells, CellTiter-Glo viability, 144 h; at 0.00488 µM; OCI-C5x cells; without rucaparib; active compounds read low.
For `CC(C)[C@@]12O[C@@H]1[C@@H]1O[C@]13[C@]1(O[C@@H]1C[C@@H]1C4=C(CC[C@@]13C)C(=O)OC4)[C@@H]2O`, the viability is 7.6% (active).

On to `C/C(=C\c1csc(C)n1)[C@H]1C[C@@H]2O[C@]2(C)CCC[C@H](C)[C@H](O)[C@@H](C)C(=O)C(C)(C)[C@H](O)CC(=O)O1`, for which the viability was 27.9% (active).

Regarding `C/C(=C\c1csc(C)n1)[C@H]1C[C@@H]2O[C@@H]2CCC[C@H](C)[C@H](O)[C@@H](C)C(=O)C(C)(C)[C@H](O)CC(=O)O1`, the viability was 23.1% (active).

Staying with this assay, now noted: patient-derived ovarian cancer cells, CellTiter-Glo viability, 144 h; at 0.00488 µM; OCI-P5x cells; with rucaparib 20 µM; active compounds read low; 100% = cells with rucaparib alone.
On to `CC(C)[C@@]12O[C@@H]1[C@@H]1O[C@]13[C@]1(O[C@@H]1C[C@@H]1C4=C(CC[C@@]13C)C(=O)OC4)[C@@H]2O`, for which the viability is 13.9% (active).

On to `C/C(=C\c1csc(C)n1)[C@H]1C[C@@H]2O[C@]2(C)CCC[C@H](C)[C@H](O)[C@@H](C)C(=O)C(C)(C)[C@H](O)CC(=O)O1`, for which the viability was 48% (active).

As to `C/C(=C\c1csc(C)n1)[C@H]1C[C@@H]2O[C@@H]2CCC[C@H](C)[C@H](O)[C@@H](C)C(=O)C(C)(C)[C@H](O)CC(=O)O1`, the viability was 51% (active).

The same assay, now with this note: patient-derived ovarian cancer cells, CellTiter-Glo viability, 144 h; at 0.00488 µM; OCI-P5x cells; without rucaparib; active compounds read low.
For the molecule `CC(C)[C@@]12O[C@@H]1[C@@H]1O[C@]13[C@]1(O[C@@H]1C[C@@H]1C4=C(CC[C@@]13C)C(=O)OC4)[C@@H]2O`, the viability is 8.9% (active).

Take `C/C(=C\c1csc(C)n1)[C@H]1C[C@@H]2O[C@]2(C)CCC[C@H](C)[C@H](O)[C@@H](C)C(=O)C(C)(C)[C@H](O)CC(=O)O1`: the viability is 17.6% (active).

As to `C/C(=C\c1csc(C)n1)[C@H]1C[C@@H]2O[C@@H]2CCC[C@H](C)[C@H](O)[C@@H](C)C(=O)C(C)(C)[C@H](O)CC(=O)O1`, the viability was 16.8% (active).

The same assay, now with this note: patient-derived ovarian cancer cells, CellTiter-Glo viability, 144 h; at 0.0195 µM; OCI-C5x cells; with rucaparib 10 µM; active compounds read low; 100% = cells with rucaparib alone.
For the molecule `CC(C)[C@@]12O[C@@H]1[C@@H]1O[C@]13[C@]1(O[C@@H]1C[C@@H]1C4=C(CC[C@@]13C)C(=O)OC4)[C@@H]2O`, the viability was 10.1% (active).

Turning to `C/C(=C\c1csc(C)n1)[C@H]1C[C@@H]2O[C@]2(C)CCC[C@H](C)[C@H](O)[C@@H](C)C(=O)C(C)(C)[C@H](O)CC(=O)O1`, the viability was 34.8% (active).

On to `C/C(=C\c1csc(C)n1)[C@H]1C[C@@H]2O[C@@H]2CCC[C@H](C)[C@H](O)[C@@H](C)C(=O)C(C)(C)[C@H](O)CC(=O)O1`, for which the viability was 29.1% (active).
